We go through 40 compounds from PubChem BioAssay (NCATS).

Records with an inconclusive call do not appear. Values without a mark were called inactive. The call rests on the fitted dose curve; in most records, active means well fitted curve in the direction sought with a large enough effect; inconclusive means small, poorly fitted or top-dose-only effect, or another doubt; inactive means no such curve, though single readings can be large or run the other way.

Sequence of Protein phosphatase 1D (Homo sapiens) (O15297 whole entry, looked up): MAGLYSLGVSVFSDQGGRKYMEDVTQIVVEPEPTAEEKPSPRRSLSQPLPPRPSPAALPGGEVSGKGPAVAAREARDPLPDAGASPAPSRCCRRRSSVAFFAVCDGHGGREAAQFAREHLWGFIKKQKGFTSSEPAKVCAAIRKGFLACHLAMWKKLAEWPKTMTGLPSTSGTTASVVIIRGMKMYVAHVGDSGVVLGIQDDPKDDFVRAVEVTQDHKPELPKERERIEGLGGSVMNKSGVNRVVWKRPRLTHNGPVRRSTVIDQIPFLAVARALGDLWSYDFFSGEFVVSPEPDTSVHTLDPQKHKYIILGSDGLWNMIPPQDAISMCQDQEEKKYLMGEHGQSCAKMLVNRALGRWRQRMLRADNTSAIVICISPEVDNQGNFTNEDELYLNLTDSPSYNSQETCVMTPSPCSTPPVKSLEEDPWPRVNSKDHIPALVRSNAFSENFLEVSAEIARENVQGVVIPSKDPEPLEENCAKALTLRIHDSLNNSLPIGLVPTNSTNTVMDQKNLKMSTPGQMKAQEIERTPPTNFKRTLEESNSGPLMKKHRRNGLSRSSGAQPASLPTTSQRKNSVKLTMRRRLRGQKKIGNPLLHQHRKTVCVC

This experiment concerns the target Protein phosphatase 1D (Homo sapiens) (UniProt O15297). The experiment is described as follows: Rhodamine-PBP qHTS Assay for Modulators of WT P53-Induced Phosphatase 1 (WIP1) (AID 1347425). To be noted: recombinant WIP1, Rhodamine-PBP phosphate fluorescence, real-time; series mostly up to 57.5 µM; activity change, negative = inhibition: at the top concentration. An excerpt:
Assay Provider (PI): Nathan Coussens Ph.D.
National Center for Advancing Translational Sciences (NCATS), Rockville, MD
National Institute of Health (NIH), Bethesda, Maryland
WT P53-Induced Phosphatase 1 (WIP1) is a member of the magnesium-dependent serine/threonine protein phosphatase (PPM) family and is induced by P53 in response to DNA damage. In several human cancers, the WIP1 protein is overexpressed, which is generally associated with a worse prognosis. Although WIP1 is an attractive therapeutic target, no potent, selective, and bioactive small-molecule modulator with favorable pharmacokinetics has been reported. Phosphatase enzymes are among the most challenging targets for small molecules because of the difficulty of achieving both modulator selectivity and bioavailability. Another major obstacle has been the availability of robust and physiologically relevant phosphatase assays that are suitable for high-throughput screening.
Here, we describe two orthogonal biochemical WIP1 activity assays that utilize phosphopeptides from native WIP1 substrates. We optimized a RapidFire MS assay to quantify the enzymatically dephosphorylated peptide reaction product in a 384-well format. Additionally, a redshifted Rhodamine-PBP fluorescence assay was optimized in a 1,536-well format to enable real-time WIP1 activity measurements through the detection of the orthogonal reaction product, Pi. We validated these two optimized assays by quantitative high-throughput screening against the National Center for Advancing Translational Sciences (NCATS) Pharmaceutical Collection and used secondary assays to confirm and evaluate inhibitors identified in the primary screen.
SEQUENCE No. (e.g., 1, 2, 3, etc.); […] (e.g., Cells, Incubation, Reagent, etc.); VALUE; DESCRIPTION
1; Reagent; 3 uL; WIP1 (6.7 nM), Rh-PBP (13.3 uM), columns 1-48
3; Library Compounds; 23 nL; NCATS Pharmaceutical Collection, column 5-48
4; Control Compounds; DMSO in column 2, GSK2830371 (57.5 uM, final) in 3-fold serial dilutions in column 3, GSK2830371 (1.15 uM, final) in column 4
5; Time; 1 hr; incubation
6; Detection; fluorescence (f0); ViewLux, excitation filter = 525 nm, emission filter = 598 nm
7; Reagent; 1 uL; VEPP-pS-QETFS (40 uM), columns 2-48
8; Detection; fluorescence (f1); ViewLux, excitation filter = 525 nm, emission filter = 598 nm
NOTES (numbers refer to sequence above)
1 & 2; Black medium binding Greiner 1536-well plates (# 789176-F); assay buffer: 50 mM Tris-HCl pH 7.5, 30 mM MgCl2, 1mM TCEP, 0.1 mM EGTA, 75 ug/mL BSA; dispensed with a BioRaptr liquid handler (Beckman Coulter).
3 & 4; Kalypsys pintool (equipped with 1536 pinhead, Wako USA) transfer. Tip wash sequence: DMSO, methanol, 3 sec vacuum dry.
5; Room temperature incubation.
7; VEPPL-pS-QETFS in assay buffer dispensed with a BioRaptr; final reaction conditions: 5 nM WIP1, 10 uM VEPPL-pS-QETFS, 10 uM Rh-PBP, 50 mM Tris-HCl pH 7.5, 30 mM MgCl2, 1 mM TCEP, 0.1 mM EGTA, 75 ug/mL BSA.
8; Measurement taken at 1 min intervals for 11 min. Delta readout = f1 - f0.
In general terms: In qHTS, concentration-response curves come from the screen itself.
For `O=C(O)c1ccccc1O`, the “activity change, negative = inhibition” value was 1.69%. For `CSc1ccc2c(c1)C(N1CCN(C)CC1)Cc1ccccc1S2` (stereo not given) the value was 36.6%; for `CCOc1ccc2ccccc2c1C(=O)N[C@@H]1C(=O)N2[C@@H]1SC(C)(C)[C@@H]2C(=O)O`, -27.5%; for `CCn1cc(C(=O)O)c(=O)c2cnc(N3CCNCC3)nc21`, 13.7%. For `CN(C)CCOC(C)(c1ccccc1)c1ccccn1` (stereo not given) the value was 3.41%; for `CCOC(=O)[C@H](CCc1ccccc1)N[C@@H](C)C(=O)N1C(=O)N(C)C[C@H]1C(=O)O`, 6.26%; for `NC(N)=NCCC[C@H](N)C(=O)O`, -0.0772% [at 4.81 µM].

Regarding `O=C(Oc1ccccc1C(=O)O)c1ccccc1O`, the “activity change, negative = inhibition” value is -4.87%. For `CC(=O)Oc1ccc(C2(c3ccc(OC(C)=O)cc3)C(=O)Nc3ccccc32)cc1` the value was 8.51%. On to `Cc1cc2nc3c(=O)[nH]c(=O)nc-3n(C[C@H](O)[C@H](O)[C@H](O)CO)c2cc1C`, for which the “activity change, negative = inhibition” value was 14.4% [at 23.8 µM]. Turning to `C[C@](N)(Cc1ccc(O)cc1)C(=O)O`, the activity change, negative = inhibition is -0.695% [at 4.81 µM].

Consider `O=C(CCCN1CCN(c2ccccn2)CC1)c1ccc(F)cc1`, for which the “activity change, negative = inhibition” value was -11.5%. For the compound `Cc1ncc([N+](=O)[O-])n1CC(O)CCl` (stereo not given), the “activity change, negative = inhibition” value is 13.2%. As for `C[C@@H]1CCN(C(=O)[C@H](CCCN=C(N)N)NS(=O)(=O)c2cccc3c2NC[C@H](C)C3)[C@@H](C(=O)O)C1`, the “activity change, negative = inhibition” value is 16.7%.

In the case of `C/C(=C(\CCOP(=O)(O)O)SC(=O)c1ccccc1)N(C=O)Cc1cnc(C)nc1N`, the activity change, negative = inhibition is -15.2% [at 4.81 µM]. Under `N[C@@H](CSCCCO)C(=O)O` stands 2.01% [at 23.8 µM]. Regarding `NS(=O)(=O)c1cc2c(cc1Cl)NC(CSCc1ccccc1)=NS2(=O)=O`, the “activity change, negative = inhibition” value is -3.4%. As for `O=C(O)CC(O)C(=O)O` (stereo not given), the “activity change, negative = inhibition” value was 0.897%. As to `Nc1ccc(S(=O)(=O)Nc2ccccc2)cc1`, the “activity change, negative = inhibition” value is -16.8%. Regarding `CC(C)(C)C(=O)NCCCC(=O)O`, the “activity change, negative = inhibition” value was 6.57%. Under `CC(C)C(=O)c1c(C(C)C)nn2ccccc12` stands 26.8%.

In the case of `CCCCCCCCCCCCOS(=O)(=O)O`, the “activity change, negative = inhibition” value is -11.2%. Regarding `OCCN1CCN(CCCN2c3ccccc3Sc3ccc(Cl)cc32)CC1`, the “activity change, negative = inhibition” value is 13.9%.

Take `O=C(O)[C@@H]1CSCN1`: the “activity change, negative = inhibition” value is 8.34%. For the compound `CCCCC/C(C=O)=C\c1ccccc1`, the “activity change, negative = inhibition” value is 1.33%. Under `CC(=O)NC(Cc1ccccc1)C(=O)O` (stereo not given) stands -0.386%.

As for `CC(COc1ccccc1)NC(C)C(O)c1ccc(O)cc1` (stereo not given), the “activity change, negative = inhibition” value was -13.2%. With `COc1cc2[nH]c(=O)[nH]c(=O)c2cc1OC`, the “activity change, negative = inhibition” value was 8.27%. In the case of `CC1=C(CC(=O)O)c2cc(F)ccc2/C1=C\c1ccc(S(C)(=O)=O)cc1`, the “activity change, negative = inhibition” value is -34.3%.

`O=c1cc(CO)occ1O`: the “activity change, negative = inhibition” value was -2.91%. As for `Nc1cc(=O)[nH]c(N)n1`, the “activity change, negative = inhibition” value was 11.4%. Regarding `Nc1ccc(S(=O)(=O)Nc2nccs2)cc1`, the “activity change, negative = inhibition” value is 3.48%. Regarding `CCN(CC)CCSC(=O)C(c1ccccc1)c1ccccc1`, the “activity change, negative = inhibition” value is 22.9%.

With `CCOc1nc2cccc(C(=O)O)c2n1Cc1ccc(-c2ccccc2-c2nn[nH]n2)cc1`, the “activity change, negative = inhibition” value was -6.21%. As to `CCCCc1ncc(/C=C(\Cc2cccs2)C(=O)O)n1Cc1ccc(C(=O)O)cc1`, the “activity change, negative = inhibition” value is -8.08%. Consider `NC(CSCC(=O)O)C(=O)O` (stereo not given), for which the “activity change, negative = inhibition” value was 5.28%.

Consider `O=C1NS(=O)(=O)c2ccccc21`, for which the “activity change, negative = inhibition” value was 8.27%. Take `O=c1[nH]cnc2c1ncn2[C@@H]1O[C@H](CO)[C@@H](O)[C@H]1O`: the “activity change, negative = inhibition” value is 3.94%. For the compound `O=C1Nc2ccc(Cl)cc2[C@@](C#CC2CC2)(C(F)(F)F)O1`, the “activity change, negative = inhibition” value is -20.1%. For the compound `C[C@@H]1C[C@H]2[C@@H]3C[C@H](F)C4=CC(=O)C=C[C@]4(C)[C@@]3(F)[C@@H](O)C[C@]2(C)[C@@]1(O)C(=O)CO`, the “activity change, negative = inhibition” value was 14.2%.
